PubChem BioAssay (Tox21)
Results filed as inconclusive are left out. The source holds several records for some structures; these can differ, active in one and inactive in another. The source made the active and inactive calls. Unless noted, calls follow the shape of the dose curve; as a rule, active = well fitted curve in the direction sought with a large enough effect in the repeat runs; inconclusive = weak or mixed curves; inactive = no such curve, though single readings can be large; an effect the other way counts as inactive or inconclusive.

Columns and labels:
[1] = qHTS assay to identify small molecule agonists of the peroxisome proliferator-activated receptor delta (PPARd) signaling pathway - cell viability counter screen (AID 743211); details: PPARd-bla HEK293H viability, CellTiter-Glo luminescence, 17 h; series mostly up to 62.6 µM; also: nearly all actives have a fitted effect of over 55% in size; also: potency is read from the fitted curve at half-maximal effect
Outline: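 Following 5 h plating at 37 C and 5% CO2, PPARd UAS-bla HEK293H cells took up test compounds for 17 h. Viability was quantified by luminescence 30 min after CellTiter-Glo addition at room temperature.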

[2] = qHTS assay to identify small molecule antagonists of the peroxisome proliferator-activated receptor delta (PPARd) signaling pathway - cell viability counter screen (AID 743213); details: PPARd-bla HEK293H viability, CellTiter-Glo luminescence, 17 h; series mostly up to 62 µM; also: nearly all actives have a fitted effect of over 50% in size; also: potency is read from the fitted curve at half-maximal effect
Outline: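 Same-well viability: cells pre-incubated 5 h, dosed with compound plus 300 nM L165041, kept 17 h at 37 C, FRET substrate 2 h RT, then CellTiter-Glo 30 min RT and luminescence.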

[3] = target: Bile acid receptor (Homo sapiens) (UniProt Q96RI1); experiment: qHTS assay to identify small molecule antagonists of the farnesoid-X-receptor (FXR) signaling pathway (AID 743217; active = well fitted inhibition curve with a large enough effect in the signal ratio in the repeat runs, not every such curve was filed as active; the % refers to the signal ratio); details: HEK293T FXR-UAS-bla, beta-lactamase ratio, CDCA-stimulated, 16 h; series mostly up to 62.6 µM
Outline: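 Antagonist mode: chenodeoxycholic acid at 50 uM final stimulates a UAS-driven beta-lactamase reporter in HEK 293T FXR-bla cells during 16 h, 37C compound exposure. Read-out is FRET substrate fluorescence after 2 h at room temperature.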

[4] = qHTS assay to identify small molecule agonists of the farnesoid-X-receptor (FXR) signaling pathway - cell viability counter screen (AID 743218); details: FXR-bla HEK293T viability, CellTiter-Glo luminescence, 16 h; series mostly up to 62.6 µM; also: nearly all actives have a fitted effect of over 45% in size; also: potency is read from the fitted curve at half-maximal effect
Outline: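 Viability counter screen in the same wells: CellTiter-Glo luminescence, 30 min room-temperature incubation, measured after the beta-lactamase read. Cells were GeneBLAzer FXR-UAS-bla HEK 293T, compound-treated 16 h at 37C.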

[5] = target: Vitamin D3 receptor (Homo sapiens) (UniProt P11473); experiment: qHTS assay to identify small molecule agonists of the vitamin D receptor (VDR) signaling pathway (AID 743222; calls by dose curve); details: HEK293T VDR-UAS-bla, beta-lactamase FRET ratio, 16 h; series mostly up to 63.5 µM
Outline: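 Agonist mode, beta-lactamase reporter: fluorescence from LiveBLAzer B/G FRET substrate (2 h, room temperature) read after 16 h compound treatment at 37 C of VDR-bla cells, which were pre-incubated 4 h after seeding.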

[6] = target: Vitamin D3 receptor (Homo sapiens) (UniProt P11473); experiment: qHTS assay to identify small molecule antagonists of the vitamin D receptor (VDR) signaling pathway (AID 743223; active = well fitted inhibition curve with a large enough effect in the signal ratio in the repeat runs, not every such curve was filed as active; the % refers to the signal ratio); details: VDR-UAS-bla HEK293T, beta-lactamase FRET ratio, 16 h; series mostly up to 61 µM
Outline: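 Beta-lactamase activity in VDR-bla cells is measured by FRET substrate fluorescence (2 h, room temperature) after cells spend 16 h at 37C with test compound and 3 nM final 1alpha,25-dihydroxyvitamin D3.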

[7] = target: Peroxisome proliferator-activated receptor delta (Homo sapiens) (UniProt Q03181); experiment: qHTS assay to identify small molecule antagonists of the peroxisome proliferator-activated receptor delta (PPARd) signaling pathway (AID 743215; active = well fitted inhibition curve with a large enough effect in the signal ratio in the repeat runs, not every such curve was filed as active; the % refers to the signal ratio;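 also: cells stimulated with agonist L165041 at 300 nM final during compound exposure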; also: potency is read from the fitted curve at half-maximal effect); details: HEK293H PPARd-UAS-bla, beta-lactamase FRET ratio, antagonist, 17 h; series mostly up to 62 µM
Outline: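 Agonist L165041 (300 nM final) added with compound to PPARd-bla HEK293H UAS-bla reporter cells; 17 h incubation at 37 C. Read-out: LiveBLAzer FRET substrate, 2 h at room temperature, fluorescence intensity.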

[8] = qHTS assay to identify small molecule antagonists of the farnesoid-X-receptor (FXR) signaling pathway - cell viability counter screen (AID 743221; active = well fitted cell-killing curve with a large enough effect in the repeat runs, not every such curve was filed as active; also: nearly all actives have a fitted effect of over 50% in size; also: potency is read from the fitted curve at half-maximal effect); details: FXR-bla HEK293T viability, CellTiter-Glo luminescence, 16 h; series mostly up to 62.6 µM
Outline: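 Compound effects on cell number were measured as CellTiter-Glo luminescence in HEK 293T cells expressing FXR-UAS-bla, after 16 h at 37 C with 50 uM CDCA (final).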

[9] = target: Bile acid receptor (Homo sapiens) (UniProt Q96RI1); experiment: qHTS assay to identify small molecule agonists of the farnesoid-X-receptor (FXR) signaling pathway (AID 743220; active = well fitted activation curve with a large enough effect in the signal ratio in the repeat runs, not every such curve was filed as active; the % refers to the signal ratio); details: HEK293T FXR-UAS-bla, beta-lactamase FRET ratio, 16 h; series mostly up to 62.6 µM
Outline: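 FXR-UAS-bla HEK 293T cells carrying a UAS-driven beta-lactamase reporter were plated for 5 h at 37C/5% CO2, then exposed to DMSO-dissolved Tox21 10K compounds for 16 h at 37C. A LiveBLAzer B/G FRET substrate was loaded for 2 h at room temperature before fluorescence reading.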

[10] = target: Peroxisome proliferator-activated receptor delta (Homo sapiens) (UniProt Q03181); experiment: qHTS assay to identify small molecule agonists of the peroxisome proliferator-activated receptor delta (PPARd) signaling pathway (AID 743212; calls by dose curve); details: HEK293H PPARd-UAS-bla, beta-lactamase FRET ratio, 17 h; series mostly up to 62.6 µM
Outline: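 Read-out: beta-lactamase FRET fluorescence after 2 h room-temperature incubation with LiveBLAzer B/G substrate. Cells were HEK293H carrying a UAS-bla reporter for PPARd, treated at 37 C with DMSO-dissolved compounds.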

Measured: Potency

Chain of Bile acid receptor (Homo sapiens) (Q96RI1 whole entry, looked up): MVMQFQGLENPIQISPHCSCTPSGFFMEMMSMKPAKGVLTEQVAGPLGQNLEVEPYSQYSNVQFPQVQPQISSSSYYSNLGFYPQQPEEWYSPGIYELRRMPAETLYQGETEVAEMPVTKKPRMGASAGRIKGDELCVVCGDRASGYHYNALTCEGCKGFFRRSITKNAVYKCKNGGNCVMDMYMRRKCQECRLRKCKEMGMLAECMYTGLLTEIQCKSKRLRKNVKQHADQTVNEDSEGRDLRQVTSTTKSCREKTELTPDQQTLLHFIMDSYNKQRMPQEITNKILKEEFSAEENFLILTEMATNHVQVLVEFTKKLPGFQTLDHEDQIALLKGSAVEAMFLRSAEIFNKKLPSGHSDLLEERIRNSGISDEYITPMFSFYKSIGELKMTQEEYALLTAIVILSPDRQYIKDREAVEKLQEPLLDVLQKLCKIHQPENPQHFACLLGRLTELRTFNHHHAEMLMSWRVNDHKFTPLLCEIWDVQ
Chain of Peroxisome proliferator-activated receptor delta (Homo sapiens) (Q03181 whole entry, looked up): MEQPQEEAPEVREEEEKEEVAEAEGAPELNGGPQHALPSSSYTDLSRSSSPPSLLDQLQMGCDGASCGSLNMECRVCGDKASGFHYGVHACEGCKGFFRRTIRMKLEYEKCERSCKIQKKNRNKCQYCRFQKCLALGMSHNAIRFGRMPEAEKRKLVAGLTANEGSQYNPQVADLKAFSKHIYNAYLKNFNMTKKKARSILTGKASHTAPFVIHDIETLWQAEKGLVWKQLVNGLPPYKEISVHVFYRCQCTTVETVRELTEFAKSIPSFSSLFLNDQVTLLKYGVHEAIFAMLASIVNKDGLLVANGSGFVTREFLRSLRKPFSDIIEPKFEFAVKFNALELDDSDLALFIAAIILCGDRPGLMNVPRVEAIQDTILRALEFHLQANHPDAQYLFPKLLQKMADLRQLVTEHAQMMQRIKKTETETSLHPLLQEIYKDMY
Chain of Vitamin D3 receptor (Homo sapiens) (P11473 whole entry, looked up): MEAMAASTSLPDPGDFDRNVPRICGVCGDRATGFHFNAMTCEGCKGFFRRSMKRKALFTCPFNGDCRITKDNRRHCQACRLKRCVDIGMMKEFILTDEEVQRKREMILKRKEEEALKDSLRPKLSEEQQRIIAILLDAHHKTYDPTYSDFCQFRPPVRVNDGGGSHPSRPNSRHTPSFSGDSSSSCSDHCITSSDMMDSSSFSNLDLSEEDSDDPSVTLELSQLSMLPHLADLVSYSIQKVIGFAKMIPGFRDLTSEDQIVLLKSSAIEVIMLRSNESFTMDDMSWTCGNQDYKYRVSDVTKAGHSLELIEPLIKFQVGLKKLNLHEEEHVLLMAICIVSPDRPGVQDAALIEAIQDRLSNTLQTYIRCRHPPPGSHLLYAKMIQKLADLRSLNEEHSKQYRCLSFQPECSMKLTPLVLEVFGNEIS

O=NN1CCCCCC1
inactive: [1] | [2] | [3] | [4] | [5] | [6]

C=CCCl
inactive: [1] | [2] | [7] | [4] | [8] | [5]

II
inactive: [1] | [2] | [7] | [8] | [5] | [6]

COC(=O)c1cncn1C(C)c1ccccc1 (stereo unspecified)
inactive: [1] | [2] | [7] | [8] | [6]

COC(N)=O
inactive: [1] | [2] | [7] | [3] | [8] | [5]

CNC(C)Cc1ccccc1OC (stereo unspecified)
inactive: [1] | [2] | [7] | [8] | [5] | [6]

CCCCCC[N+](=O)[O-]
inactive: [1] | [2] | [3] | [9] | [8] | [5]

Clc1cccc2ccccc12
inactive: [1] | [2] | [7] | [8] | [5]

CCOP(O)OCC
inactive: [1] | [2] | [7] | [4] | [5] | [6]

ClCc1cccc(Cl)c1
not listed: [4] | [9] | [10]
inactive: all other assays above

C=CCOC(C)=O
not listed: [7] | [8] | [10]
inactive: all other assays above

CC(C)=CCOc1c2occc2cc2ccc(=O)oc12
not listed: [4] | [6] | [10]
inactive: all other assays above

O=[N+]([O-])c1cc(C(F)(F)F)cc([N+](=O)[O-])c1Cl
not listed: [4] | [6] | [10]
inactive: all other assays above

O=C(NC(=O)c1c(F)cccc1F)Nc1ccc(OC(F)(F)C(F)OC(F)(F)F)c(Cl)c1 (stereo unspecified)
inactive: [1] | [2] | [7] | [8] | [5] | [6]

CN1C(=O)NC(=O)C(C)(C2=CCCCC2)C1=O (stereo unspecified)
inactive: [1] | [2] | [7] | [4] | [8]

CC(=O)[C@H]1CC[C@H]2[C@@H]3CC[C@H]4C[C@](C)(O)CC[C@]4(C)[C@H]3CC[C@]12C
inactive: [1] | [2] | [7] | [8]

Cl/C=C\C[N+]12CN3CN(CN(C3)C1)C2
not listed: [7] | [8] | [10]
inactive: all other assays above

CC/C(=N\OC/C=C/Cl)C1=C(O)CC(C2CCOCC2)CC1=O (stereo unspecified)
inactive: [1] | [2] | [7] | [4] | [8] | [5]

O=C(O)C1(c2ccc3c(c2)OC[C@H](Cc2ccc(-c4ccccc4)cc2)[C@H]3O)CCCC1
active: [1] 49 µM | [2] 43.6 µM
inactive: [3]

O=Cc1ccc(Cl)cc1Cl
inactive: [1] | [2] | [7] | [5] | [6]

CN(C)c1ccc(N(C)C)cc1
inactive: [2] | [3] | [9] | [8]

O=C(NC(=O)c1c(F)cccc1F)Nc1cc(Cl)c(Oc2ncc(C(F)(F)F)cc2Cl)c(Cl)c1
active: [4] 37.3 µM
inactive: [2] | [7]

COc1ccc(-c2ccccc2)cc1NNC(=O)OC(C)C
inactive: [1] | [9] | [5]

COc1nn(CSP(=S)(OC)OC)c(=O)s1
inactive: [1] | [9]

COP(=O)(OC)O/C(=C/Cl)c1cc(Cl)c(Cl)cc1Cl
inactive: [10] | [2] | [3] | [9] | [8]

CCC(C)(NC(=O)c1cc(Cl)c(C)c(Cl)c1)C(=O)CCl (stereo unspecified)
active: [1] 49.3 µM | [8] 55.3 µM

CC(c1ccc(O)cc1)(c1ccc(O)cc1)c1ccc(O)cc1
inactive: [2] | [8] | [5]
active: [7] 4.9 µM

CC(C)(C)C(O)C(Oc1ccc(Cl)cc1)n1cncn1 (stereo unspecified)
inactive: [8]

Clc1ccc(C(OCCN2CCCCC2)c2ccccc2)cc1 (stereo unspecified)
inactive: [8] | [5] | [6]

CCOP(=S)(OCC)Oc1cc(Cl)c(Br)cc1Cl
inactive: [4] | [9] | [5] | [6]

O=C=Nc1ccc(Cl)cc1
inactive: [1] | [8] | [5]

O=C1NCN(c2ccccc2)C12CCN(CCCOc1ccc(F)cc1)CC2
inactive: [10] | [2] | [7] | [9] | [8] | [5]

[CH3][Sn]([CH3])([Cl])[Cl]
inactive: [2] | [5] | [6]
55.9 µM (active) and inactive: [4] | [8]

O=C(O)C(F)(F)C(F)(F)C(F)(F)C(F)(F)C(F)(F)C(F)(F)C(F)(F)C(F)(F)C(F)(F)F
inactive: [10] | [2] | [7] | [4] | [8]

NCCCNCCCN
inactive: [5]
active: [2] 49.7 µM

O=C(OC1CCCCC1)c1ccccc1C(=O)OC1CCCCC1
active: [1] 46 µM
inactive: [6]

CC(C)(C)c1cc([N+](=O)[O-])cc([N+](=O)[O-])c1O
inactive: [2] | [4] | [5]

CC(C)N(C(=O)COc1nnc(C(F)(F)F)s1)c1ccc(F)cc1
inactive: [10] | [4] | [9] | [8]

O=C(CBr)Nc1ccc(Cl)cc1C(=O)c1ccccc1F
inactive: [10] | [2] | [4] | [8] | [5] | [6]

Nc1ccc(N=Nc2ccc(-c3ccc(N=Nc4c(S(=O)(=O)O)cc5cc(S(=O)(=O)O)c(N=Nc6ccccc6)c(O)c5c4N)cc3)cc2)c(N)c1
inactive: [1] | [6]

CO/C=C(/C(=O)OC)c1ccccc1COc1cccc(C(F)(F)F)n1
inactive: [2] | [4] | [8] | [5]

O=C1c2ccccc2C(=O)C1C(=O)C(c1ccccc1)c1ccccc1
inactive: [2]

CC[C@H]1C[C@H]2[C@@H]3CCC4=CC(=O)CC[C@@H]4[C@H]3CC[C@]2(C)[C@H]1O
inactive: [2] | [4] | [8] | [6]

NS(=O)(=O)C(F)(F)C(F)(F)C(F)(F)C(F)(F)C(F)(F)C(F)(F)C(F)(F)C(F)(F)F
inactive: [2]
active: [4] 54.9 µM | [8] 27.5 µM

CCOP(=S)(OCC)SCn1nnc2ccccc2c1=O
active: [2] 54.9 µM | [4] 43.6 µM

CCCC(Cn1cncn1)c1ccc(Cl)cc1Cl (stereo unspecified)
inactive: [10] | [2] | [7] | [4] | [8] | [5]

O=[N+]([O-])c1ccc(F)c([N+](=O)[O-])c1
active: [4] 2.21 µM
inactive: [10] | [7] | [3] | [5] | [6]

O=S1(=O)OC(c2cc(Br)c(O)c(Br)c2)(c2cc(Br)c(O)c(Br)c2)c2ccccc21
inactive: [10] | [7] | [3] | [9] | [5]

Cc1ccc(-c2c(Cl)nc(C#N)n2S(=O)(=O)N(C)C)cc1
inactive: [8] | [5]

O=S1OC[C@@H]2[C@H](CO1)[C@]1(Cl)C(Cl)=C(Cl)[C@@]2(Cl)C1(Cl)Cl (stereo partly specified)
inactive: [2] | [3] | [5]

C=CC(=O)NCNC(=O)C=C
inactive: [1] | [8] | [5]

N#Cc1cc(I)c(O)c(I)c1
inactive: [7] | [8] | [5]

COP(=S)(Oc1cc(Cl)c(Br)cc1Cl)c1ccccc1 (stereo unspecified)
inactive: [10] | [2] | [5] | [6]

COP(=S)(OC)Oc1ccc([N+](=O)[O-])cc1Cl
inactive: [10] | [7] | [8]

CCCCC(CC)COP(=O)(Oc1ccccc1)Oc1ccccc1 (stereo unspecified)
not listed: [1] | [3] | [7]
inactive: all other assays above

O=C1C(=O)c2cccc3cccc1c23
inactive: [10] | [2] | [7] | [4] | [8]
